# Article PMC7862700, “An all-to-all approach to the identification of sequence-specific readers for epigenetic DNA modifications on cytosine”
# Legend:
# Test in all cases: DAPPL (digital affinity profiling via proximity ligation, sequencing); 10 mM Tris-HCl pH 7.5, 50 mM NaCl, 1 mM DTT, 4% glycerol, room temperature, 30 min; GST-TFs on glutathione beads, 16-mer random dsDNA library, 0.1% formaldehyde crosslink after washing; high values mean tight binding
# Conditions in all cases: protein: recombinant; tags: N-terminal GST; dsDNA, one strand shown
# FLI1 = target: T1, FLI1 (Homo sapiens, UniProt Q01543 1-452)
# T1 sequence: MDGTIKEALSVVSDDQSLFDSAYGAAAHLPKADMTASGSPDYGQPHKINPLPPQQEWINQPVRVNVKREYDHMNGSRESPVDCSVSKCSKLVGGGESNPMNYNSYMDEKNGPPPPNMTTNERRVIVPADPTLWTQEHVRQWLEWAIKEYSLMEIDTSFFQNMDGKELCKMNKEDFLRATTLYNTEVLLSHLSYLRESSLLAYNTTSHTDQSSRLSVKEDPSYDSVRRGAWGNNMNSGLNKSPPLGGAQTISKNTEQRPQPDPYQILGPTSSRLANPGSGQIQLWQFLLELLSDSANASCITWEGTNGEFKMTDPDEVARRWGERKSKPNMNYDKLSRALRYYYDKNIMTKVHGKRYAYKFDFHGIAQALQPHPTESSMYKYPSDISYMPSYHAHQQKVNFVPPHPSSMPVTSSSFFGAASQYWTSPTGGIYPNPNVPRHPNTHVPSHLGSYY
# Method in brief: (§1)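 Binding signal is defined as a hexamer's read frequency for one factor over its frequency for the tag-only sample. To obtain reads, GST-fused human transcription factors were expressed in yeast, captured on glutathione beads, barcoded with DNA and pooled with that sample. Pools met 200 nmole of a 16-mer random double-stranded DNA library in Tris/NaCl/DTT/glycerol buffer for 30 min at room temperature before washing, 0.1% formaldehyde crosslinking, proximity ligation (BsaI/T4 ligase, 1 h, 37 °C), PCR and Illumina NextSeq500 sequencing.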
# ELK1 = target: T2, ELK1 (Homo sapiens, UniProt P19419 1-428)
# T2 sequence: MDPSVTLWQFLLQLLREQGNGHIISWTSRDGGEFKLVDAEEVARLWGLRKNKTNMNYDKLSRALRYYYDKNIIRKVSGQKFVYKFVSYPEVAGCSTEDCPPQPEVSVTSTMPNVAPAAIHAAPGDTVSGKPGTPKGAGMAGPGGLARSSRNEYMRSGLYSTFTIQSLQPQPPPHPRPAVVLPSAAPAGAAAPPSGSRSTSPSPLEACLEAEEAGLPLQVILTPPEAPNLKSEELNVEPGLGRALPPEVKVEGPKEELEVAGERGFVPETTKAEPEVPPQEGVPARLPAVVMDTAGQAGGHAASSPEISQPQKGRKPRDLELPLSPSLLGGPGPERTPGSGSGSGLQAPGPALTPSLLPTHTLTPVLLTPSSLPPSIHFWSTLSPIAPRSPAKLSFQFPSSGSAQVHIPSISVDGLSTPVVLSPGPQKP
# Method in brief: as §1
# GABPA = target: T3, GABPA (Homo sapiens, UniProt Q06546 1-454)
# T3 sequence: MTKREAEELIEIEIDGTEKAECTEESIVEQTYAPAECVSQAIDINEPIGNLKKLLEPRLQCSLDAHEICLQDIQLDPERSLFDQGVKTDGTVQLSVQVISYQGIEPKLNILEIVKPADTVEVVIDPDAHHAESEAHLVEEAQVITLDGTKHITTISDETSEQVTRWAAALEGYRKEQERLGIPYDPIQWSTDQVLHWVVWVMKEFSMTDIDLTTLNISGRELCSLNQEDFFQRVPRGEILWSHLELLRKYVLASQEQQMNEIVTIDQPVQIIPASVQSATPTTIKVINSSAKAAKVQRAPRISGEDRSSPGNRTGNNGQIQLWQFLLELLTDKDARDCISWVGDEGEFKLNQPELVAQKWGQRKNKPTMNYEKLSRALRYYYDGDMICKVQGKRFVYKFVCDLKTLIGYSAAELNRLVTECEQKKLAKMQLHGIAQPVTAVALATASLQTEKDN
# Method in brief: as §1
# ERG = target: T4, ERG (Homo sapiens, UniProt P11308 1-479)
# T4 sequence: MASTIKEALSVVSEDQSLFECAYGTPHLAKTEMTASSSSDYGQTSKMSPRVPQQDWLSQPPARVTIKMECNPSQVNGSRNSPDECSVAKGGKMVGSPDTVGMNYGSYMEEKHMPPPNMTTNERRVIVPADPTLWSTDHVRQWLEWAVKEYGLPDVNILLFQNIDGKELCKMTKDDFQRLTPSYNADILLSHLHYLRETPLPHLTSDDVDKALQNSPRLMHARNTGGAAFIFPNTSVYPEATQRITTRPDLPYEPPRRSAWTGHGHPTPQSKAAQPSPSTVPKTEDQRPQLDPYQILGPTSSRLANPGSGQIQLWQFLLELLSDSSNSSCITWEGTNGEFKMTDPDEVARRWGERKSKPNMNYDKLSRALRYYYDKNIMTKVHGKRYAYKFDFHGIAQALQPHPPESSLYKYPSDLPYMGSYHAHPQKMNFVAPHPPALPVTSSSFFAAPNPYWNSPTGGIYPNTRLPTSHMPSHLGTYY
# Method in brief: as §1
# ELF1 = ELF1 (Homo sapiens, UniProt P32519 1-619)
# ELF1, sequence (P32519 whole entry): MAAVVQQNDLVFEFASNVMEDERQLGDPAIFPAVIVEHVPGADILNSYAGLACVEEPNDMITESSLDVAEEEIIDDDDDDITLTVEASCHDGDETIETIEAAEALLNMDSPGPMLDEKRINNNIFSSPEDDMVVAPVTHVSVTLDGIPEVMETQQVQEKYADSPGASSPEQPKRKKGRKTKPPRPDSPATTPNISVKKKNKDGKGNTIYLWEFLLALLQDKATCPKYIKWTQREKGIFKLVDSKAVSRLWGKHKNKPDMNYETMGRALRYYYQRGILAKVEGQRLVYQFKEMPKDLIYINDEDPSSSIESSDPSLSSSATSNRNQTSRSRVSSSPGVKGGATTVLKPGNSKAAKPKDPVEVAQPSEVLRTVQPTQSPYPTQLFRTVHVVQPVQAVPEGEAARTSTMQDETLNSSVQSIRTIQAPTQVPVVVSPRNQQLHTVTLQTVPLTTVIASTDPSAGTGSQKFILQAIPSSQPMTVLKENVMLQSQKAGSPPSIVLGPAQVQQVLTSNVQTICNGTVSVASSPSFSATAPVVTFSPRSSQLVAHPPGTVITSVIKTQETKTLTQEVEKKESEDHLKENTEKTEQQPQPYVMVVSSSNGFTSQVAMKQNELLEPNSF
# Method in brief: as §1
# EHF = target: T5, EHF (Homo sapiens, UniProt Q9NZC4 1-300)
# T5 sequence: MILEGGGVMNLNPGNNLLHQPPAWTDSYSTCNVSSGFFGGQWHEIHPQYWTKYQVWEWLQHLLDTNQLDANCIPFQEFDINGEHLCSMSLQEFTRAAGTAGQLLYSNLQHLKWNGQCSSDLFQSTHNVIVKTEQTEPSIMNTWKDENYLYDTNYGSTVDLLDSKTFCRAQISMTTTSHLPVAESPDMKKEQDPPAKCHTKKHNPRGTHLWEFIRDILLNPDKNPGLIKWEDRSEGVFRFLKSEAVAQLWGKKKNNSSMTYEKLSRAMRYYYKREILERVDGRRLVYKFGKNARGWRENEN
# Method in brief: as §1
# SPIB = SPIB (Homo sapiens, UniProt Q01892 1-262)
# SPIB, sequence (Q01892 whole entry): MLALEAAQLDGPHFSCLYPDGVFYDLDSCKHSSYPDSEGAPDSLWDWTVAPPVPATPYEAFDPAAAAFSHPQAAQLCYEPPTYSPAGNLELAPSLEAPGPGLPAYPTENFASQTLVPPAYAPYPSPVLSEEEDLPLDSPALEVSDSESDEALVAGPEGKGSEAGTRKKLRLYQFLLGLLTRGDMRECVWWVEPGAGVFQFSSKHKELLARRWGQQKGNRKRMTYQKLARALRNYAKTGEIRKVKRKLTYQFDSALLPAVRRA
# Method in brief: as §1
# ELK3 = target: T6, ELK3 (Homo sapiens, UniProt P41970 1-407)
# T6 sequence: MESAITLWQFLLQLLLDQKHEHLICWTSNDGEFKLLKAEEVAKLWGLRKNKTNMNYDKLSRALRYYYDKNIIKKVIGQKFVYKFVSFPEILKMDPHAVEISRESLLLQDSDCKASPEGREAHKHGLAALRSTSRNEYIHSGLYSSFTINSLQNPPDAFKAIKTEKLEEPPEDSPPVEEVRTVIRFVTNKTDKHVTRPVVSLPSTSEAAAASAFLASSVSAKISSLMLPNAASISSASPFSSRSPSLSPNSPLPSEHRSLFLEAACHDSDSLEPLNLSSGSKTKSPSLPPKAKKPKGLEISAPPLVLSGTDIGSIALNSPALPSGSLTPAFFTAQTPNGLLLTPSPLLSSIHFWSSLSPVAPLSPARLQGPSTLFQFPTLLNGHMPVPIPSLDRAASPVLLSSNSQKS
# Method in brief: as §1
# ETV5 = ETV5 (Homo sapiens, UniProt P41161 1-510)
# ETV5, sequence (P41161 whole entry): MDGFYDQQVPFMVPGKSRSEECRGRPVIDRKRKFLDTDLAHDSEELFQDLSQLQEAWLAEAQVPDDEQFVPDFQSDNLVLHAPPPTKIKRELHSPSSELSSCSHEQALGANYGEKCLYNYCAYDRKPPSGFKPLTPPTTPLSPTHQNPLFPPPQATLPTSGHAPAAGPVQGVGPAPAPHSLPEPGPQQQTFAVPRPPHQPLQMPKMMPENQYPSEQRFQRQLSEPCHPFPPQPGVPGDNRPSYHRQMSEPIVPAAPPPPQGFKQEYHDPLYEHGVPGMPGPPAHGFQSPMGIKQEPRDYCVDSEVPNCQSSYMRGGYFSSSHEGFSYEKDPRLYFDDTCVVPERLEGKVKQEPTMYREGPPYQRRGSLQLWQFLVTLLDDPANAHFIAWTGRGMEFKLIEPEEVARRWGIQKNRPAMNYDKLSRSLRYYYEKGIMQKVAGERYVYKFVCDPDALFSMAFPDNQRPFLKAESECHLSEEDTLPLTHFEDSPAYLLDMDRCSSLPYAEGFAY
# Method in brief: as §1
# ELF4 = ELF4 (Homo sapiens, UniProt Q99607 1-663)
# ELF4, sequence (Q99607 whole entry): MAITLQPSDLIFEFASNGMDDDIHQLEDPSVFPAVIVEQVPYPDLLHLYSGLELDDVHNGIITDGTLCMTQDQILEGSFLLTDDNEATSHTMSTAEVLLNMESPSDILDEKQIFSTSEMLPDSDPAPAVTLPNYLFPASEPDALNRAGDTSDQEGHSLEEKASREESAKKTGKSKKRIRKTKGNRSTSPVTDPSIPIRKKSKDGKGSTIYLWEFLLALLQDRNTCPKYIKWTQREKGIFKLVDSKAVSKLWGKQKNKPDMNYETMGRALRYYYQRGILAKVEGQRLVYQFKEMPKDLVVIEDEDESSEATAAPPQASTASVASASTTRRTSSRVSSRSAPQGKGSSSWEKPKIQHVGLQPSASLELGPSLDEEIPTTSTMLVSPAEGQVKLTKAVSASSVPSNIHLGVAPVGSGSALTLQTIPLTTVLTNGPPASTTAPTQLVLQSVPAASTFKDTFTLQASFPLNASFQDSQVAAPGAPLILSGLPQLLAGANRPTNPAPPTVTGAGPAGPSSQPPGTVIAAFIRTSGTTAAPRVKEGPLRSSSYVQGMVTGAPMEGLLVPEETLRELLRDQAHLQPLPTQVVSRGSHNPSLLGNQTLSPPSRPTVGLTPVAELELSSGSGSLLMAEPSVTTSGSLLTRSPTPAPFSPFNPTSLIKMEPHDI
# Method in brief: as §1
# ETV2 = target: T7, ETV2 (Homo sapiens, UniProt O00321 1-342)
# T7 sequence: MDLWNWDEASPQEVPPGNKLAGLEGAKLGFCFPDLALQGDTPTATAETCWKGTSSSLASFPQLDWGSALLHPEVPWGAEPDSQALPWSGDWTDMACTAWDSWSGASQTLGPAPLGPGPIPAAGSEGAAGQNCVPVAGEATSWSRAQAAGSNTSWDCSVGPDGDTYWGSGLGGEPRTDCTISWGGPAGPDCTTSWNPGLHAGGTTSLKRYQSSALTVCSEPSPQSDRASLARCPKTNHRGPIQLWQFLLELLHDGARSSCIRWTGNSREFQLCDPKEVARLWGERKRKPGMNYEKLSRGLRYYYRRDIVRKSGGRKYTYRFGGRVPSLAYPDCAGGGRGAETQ
# Method in brief: as §1
# ELF3 = target: T8, ELF3 (Homo sapiens, UniProt P78545 1-371)
# T8 sequence: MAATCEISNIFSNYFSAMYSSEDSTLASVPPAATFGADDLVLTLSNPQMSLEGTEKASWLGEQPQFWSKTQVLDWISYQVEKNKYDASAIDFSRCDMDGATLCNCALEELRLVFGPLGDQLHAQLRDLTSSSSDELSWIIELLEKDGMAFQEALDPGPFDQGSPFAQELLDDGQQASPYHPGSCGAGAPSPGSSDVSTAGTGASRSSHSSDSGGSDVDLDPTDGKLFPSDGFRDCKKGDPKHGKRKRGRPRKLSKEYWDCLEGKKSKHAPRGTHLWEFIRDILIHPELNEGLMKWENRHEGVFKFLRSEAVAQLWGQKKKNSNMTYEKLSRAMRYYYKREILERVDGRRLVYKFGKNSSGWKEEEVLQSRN
# Method in brief: as §1
# ERF = target: T9, ERF (Homo sapiens, UniProt P50548 1-548)
# T9 sequence: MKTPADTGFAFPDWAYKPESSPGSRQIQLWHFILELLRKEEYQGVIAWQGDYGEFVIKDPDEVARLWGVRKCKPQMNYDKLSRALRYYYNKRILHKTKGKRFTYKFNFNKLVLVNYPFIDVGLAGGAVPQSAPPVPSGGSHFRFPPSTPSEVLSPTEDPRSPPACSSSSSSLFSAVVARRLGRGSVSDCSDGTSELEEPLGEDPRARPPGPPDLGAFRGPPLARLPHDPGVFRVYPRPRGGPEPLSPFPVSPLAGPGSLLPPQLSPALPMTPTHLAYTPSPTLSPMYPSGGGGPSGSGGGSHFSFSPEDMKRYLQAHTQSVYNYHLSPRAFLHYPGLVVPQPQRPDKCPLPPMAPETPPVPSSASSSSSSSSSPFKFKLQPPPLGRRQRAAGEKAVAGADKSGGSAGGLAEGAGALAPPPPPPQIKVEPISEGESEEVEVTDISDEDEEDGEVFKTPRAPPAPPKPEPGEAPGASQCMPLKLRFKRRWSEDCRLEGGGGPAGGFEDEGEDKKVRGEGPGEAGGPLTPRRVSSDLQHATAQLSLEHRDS
# Method in brief: as §1
# ETV3L = target: T10, ETV3L (Homo sapiens, UniProt Q6ZN32 1-361)
# T10 sequence: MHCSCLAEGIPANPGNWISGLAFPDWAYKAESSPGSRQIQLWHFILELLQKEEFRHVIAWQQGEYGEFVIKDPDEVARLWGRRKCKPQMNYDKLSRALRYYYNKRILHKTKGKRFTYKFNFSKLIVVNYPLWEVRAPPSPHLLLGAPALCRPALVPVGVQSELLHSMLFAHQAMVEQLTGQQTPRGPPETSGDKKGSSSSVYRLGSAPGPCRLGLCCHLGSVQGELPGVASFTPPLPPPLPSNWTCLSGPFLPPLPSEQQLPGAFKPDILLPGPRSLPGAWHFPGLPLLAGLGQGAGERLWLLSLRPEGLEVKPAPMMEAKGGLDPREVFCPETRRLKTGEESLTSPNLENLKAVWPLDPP
# Method in brief: as §1
# ETS2 = target: T11, ETS2 (Homo sapiens, UniProt P15036 1-469)
# T11 sequence: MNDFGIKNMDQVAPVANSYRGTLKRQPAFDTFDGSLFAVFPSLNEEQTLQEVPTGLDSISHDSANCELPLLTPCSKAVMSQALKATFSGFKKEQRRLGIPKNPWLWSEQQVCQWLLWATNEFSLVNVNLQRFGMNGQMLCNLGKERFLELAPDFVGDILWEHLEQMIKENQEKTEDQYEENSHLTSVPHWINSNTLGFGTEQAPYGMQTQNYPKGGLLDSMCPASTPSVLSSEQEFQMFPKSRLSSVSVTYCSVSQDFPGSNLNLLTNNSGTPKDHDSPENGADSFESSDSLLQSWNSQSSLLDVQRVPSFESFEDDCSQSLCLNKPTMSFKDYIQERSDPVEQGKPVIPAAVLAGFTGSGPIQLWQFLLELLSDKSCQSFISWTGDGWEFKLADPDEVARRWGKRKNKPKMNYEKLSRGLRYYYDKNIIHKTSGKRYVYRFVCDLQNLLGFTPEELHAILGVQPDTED
# Method in brief: as §1
# ETV3 = target: T12, ETV3 (Homo sapiens, UniProt P41162-2 1-143)
# T12 sequence: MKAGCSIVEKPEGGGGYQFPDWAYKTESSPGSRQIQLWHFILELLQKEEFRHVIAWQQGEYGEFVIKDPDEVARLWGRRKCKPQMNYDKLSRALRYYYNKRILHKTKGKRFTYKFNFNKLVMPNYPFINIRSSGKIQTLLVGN
# Method in brief: as §1
# ETV6 = ETV6 (Homo sapiens, UniProt P41212 1-452)
# ETV6, sequence (P41212 whole entry): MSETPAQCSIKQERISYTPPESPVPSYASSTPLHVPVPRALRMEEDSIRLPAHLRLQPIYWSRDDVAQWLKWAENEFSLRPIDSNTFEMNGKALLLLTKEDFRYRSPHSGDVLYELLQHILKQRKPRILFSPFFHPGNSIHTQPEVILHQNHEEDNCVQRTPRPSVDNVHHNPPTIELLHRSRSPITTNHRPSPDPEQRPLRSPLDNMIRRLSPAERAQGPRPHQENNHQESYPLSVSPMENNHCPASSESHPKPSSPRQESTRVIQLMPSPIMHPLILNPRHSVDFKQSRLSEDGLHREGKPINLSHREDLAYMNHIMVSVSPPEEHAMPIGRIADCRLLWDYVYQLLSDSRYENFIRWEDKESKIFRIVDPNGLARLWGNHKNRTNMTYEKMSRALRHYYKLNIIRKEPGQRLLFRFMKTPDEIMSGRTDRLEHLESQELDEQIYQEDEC
# Method in brief: as §1
Sequence,binding signal (FLI1),binding signal (ELK1),binding signal (GABPA),binding signal (ERG),binding signal (ELF1),binding signal (EHF),binding signal (SPIB),binding signal (ELK3),binding signal (ETV5),binding signal (ELF4),binding signal (ETV2),binding signal (ELF3),binding signal (ERF),binding signal (ETV3L),binding signal (ETS2),binding signal (ETV3),binding signal (ETV6)
AGCGCC,"1.01 fold enrichment (6-mer frequency, TF over GST control)","1.06 fold enrichment (6-mer frequency, TF over GST control)","1.07 fold enrichment (6-mer frequency, TF over GST control)","1.05 fold enrichment (6-mer frequency, TF over GST control)","1.13 fold enrichment (6-mer frequency, TF over GST control)","1.13 fold enrichment (6-mer frequency, TF over GST control)","1.1 fold enrichment (6-mer frequency, TF over GST control)","1.02 fold enrichment (6-mer frequency, TF over GST control)","1.04 fold enrichment (6-mer frequency, TF over GST control)","1.09 fold enrichment (6-mer frequency, TF over GST control)","1.09 fold enrichment (6-mer frequency, TF over GST control)","1.09 fold enrichment (6-mer frequency, TF over GST control)","1.05 fold enrichment (6-mer frequency, TF over GST control)","1.07 fold enrichment (6-mer frequency, TF over GST control)","1.06 fold enrichment (6-mer frequency, TF over GST control)","1.14 fold enrichment (6-mer frequency, TF over GST control)","1.16 fold enrichment (6-mer frequency, TF over GST control)"
TGTGCG,"1.03 fold enrichment (6-mer frequency, TF over GST control)","1.08 fold enrichment (6-mer frequency, TF over GST control)",–,–,–,–,"1.01 fold enrichment (6-mer frequency, TF over GST control)","1.01 fold enrichment (6-mer frequency, TF over GST control)","1.04 fold enrichment (6-mer frequency, TF over GST control)","1.01 fold enrichment (6-mer frequency, TF over GST control)","1.2 fold enrichment (6-mer frequency, TF over GST control)",–,"1.06 fold enrichment (6-mer frequency, TF over GST control)",–,"1.05 fold enrichment (6-mer frequency, TF over GST control)","1.04 fold enrichment (6-mer frequency, TF over GST control)","1.06 fold enrichment (6-mer frequency, TF over GST control)"
